Experimental data from PubChem BioAssay (NCATS).
Values without a mark were called inactive. Results filed as inconclusive are left out. The list shows a part of the results. Calls of active or inactive are those of the source. Unless noted, calls come from the whole dose curve; as a rule, active = well fitted curve in the direction sought with a large enough effect; inconclusive = small, poorly fitted or top-dose-only effect, or another doubt; inactive = no such curve, though single readings can be large; an effect the other way counts as inactive or inconclusive.

Assays:
[1] = target: Rap guanine nucleotide exchange factor 3 (Homo sapiens) (UniProt O95398); assay: Confirmatory qHTS for antagonist of cAMP-regulated guanine nucleotide exchange factor 3 (EPAC1) (AID 1645880); note: nearly all actives have a fitted effect of over 55% in size; note: potency is the fitted concentration of half-maximal effect
Summary of the method: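 Released BODIPY-GDP fluoresces less than Rap1-bound BODIPY-GDP; the signal is followed at 480/540 nm at 5-min intervals over 30 min, after 5 min at room temperature. Reactions contain 100 nM EPAC1, 250 nM RAP1B-BODIPY-GDP and 50 uM GDP; results are normalized to ATA and DMSO.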

[2] = target: Rap guanine nucleotide exchange factor 3 (Homo sapiens) (UniProt O95398); assay: Confirmatory qHTS for agonist of cAMP-regulated guanine nucleotide exchange factor 3 (EPAC1) (AID 1645881); note: nearly all actives have a fitted effect of over 75% in size; note: potency is the fitted concentration of half-maximal effect;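 for activation: EPAC1 catalysed release of BODIPY-GDP from Rap1B seen as fluorescence loss; 100% = effect of cAMP agonist control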
[3] = target: Rap guanine nucleotide exchange factor 4 (Homo sapiens) (UniProt Q8WZA2); assay: Confirmatory qHTS for agonist of cAMP-regulated guanine nucleotide exchange factor 4 (EPAC2) (AID 1645884);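 note: nucleotide exchange releases bodipy-GDP from Rap1 and this lowers its fluorescence; % is set by controls: 0 for no effect and ±100 for the full control effect; nearly all actives have a fitted effect of over 65% in size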
[4] = target: Rap guanine nucleotide exchange factor 3 (Homo sapiens) (UniProt O95398); assay: Counterscreen qHTS for antagonist of cAMP-regulated guanine nucleotide exchange factor 3 (EPAC1) (AID 1645888); note: % of control where 0% means no effect
Summary of the method: (§1)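 Rap1B–BODIPY-GDP (250 nM) with 50 uM GDP; compounds pin-transferred to 9.74 nM–152 uM final (activator) or from 7.32 nM upwards (inhibitor). Fluorescence Ex/Em 480/540 nm read at 5 and 30 min, then after adding cAMP or buffer, at room temperature.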

[5] = target: Glucocorticoid receptor (Homo sapiens) (UniProt P04150); assay: GR-GFP Redistribution (AID 450;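 active = compounds whose dose series gives a full or clear partial fitted curve of increased nuclear translocation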; note: potency is the fitted concentration of half-maximal effect); conditions: U2OS GR-GFP nuclear translocation, laser cytometry, 2 h
[6] = target: Glucocorticoid receptor (Homo sapiens) (UniProt P04150); assay: GR-EFC Redistribution (AID 451; calls by dose curve; note: potency is the fitted concentration of half-maximal effect); conditions: CHO-K1 GR-EFC translocation, beta-gal luminescence, 2 h
Summary of the method: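 CHO-K1 cells expressing nuclear EA and GR-ED fragments of b-gal; compounds titrated up to 46 uM final, 2 h at 37 C. GR nuclear translocation read as complemented b-gal luminescence after 1 h RT detection.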

[7] = target: Mitogen-activated protein kinase 10 (Mus musculus) (UniProt Q61831); assay: JNK3 AlphaScreen Assay (AID 530; active = well fitted curve in either direction with a large enough effect, not every such curve was filed as active;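 note: kinase came from lysate of stimulated human HepG2 cells; signal reports phosphorylation of biotinylated GST-cJun 1-79 at Ser73 with 10 µM ATP; % is set by controls: 0 for no effect and ±100 for the full control effect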)
Summary of the method: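 Activity was read by AlphaScreen after JNK3-containing HepG2 lysate (cytokine pre-activated) phosphorylated biotinylated GST-cJun with 10 uM ATP at room temperature. Phospho-Ser73 cJun antibody with Protein-A acceptor beads provided detection.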

[8] = target: Cytochrome P450 2C9 (Homo sapiens) (UniProt P11712); assay: qHTS Assay for Inhibitors and Substrates of Cytochrome P450 2C9 (AID 883); note: potency is the fitted concentration of half-maximal effect; nearly all actives have a fitted effect of over 60% in size
Summary of the method: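 Human CYP2C9 (10nM) with Luciferin-H at 100uM (its KM) in 25mM KPO4; compound preincubated 10 min at 37C, then NADPH regeneration for 60 min at 37C. Luciferin read by luminescence after detection reagent; normalized to 57uM sulphaphenazole as full inhibition.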

[9] = target: Cytochrome P450 3A4 (Homo sapiens) (UniProt P08684); assay: qHTS Assay for Inhibitors and Substrates of Cytochrome P450 3A4 (AID 884); note: potency is the fitted concentration of half-maximal effect; nearly all actives have a fitted effect of over 50% in size
Summary of the method: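 Luminescent readout of luciferin produced by CYP3A4 (20 nM) dealkylation of Luciferin-PPXE, 25 uM (its KM). NADPH-driven reaction ran 60 min at RT after 10 min compound preincubation; data scaled to 57 uM ketoconazole as 100% inhibition.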

[10] = target: Cytochrome P450 3A4 (Homo sapiens) (UniProt P08684); assay: qHTS Assay for Activators of Cytochrome P450 3A4 (AID 885); note: nearly all actives have a fitted effect of over 65% in size
Summary of the method: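 Using 20nM recombinant human CYP3A4 in potassium phosphate (200mM), substrate Luciferin-PPXE at 25uM, luminescent luciferin detection followed a 60-min RT NADPH reaction; data scaled to 57 uM ketoconazole.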

[11] = target: DNA dC->dU-editing enzyme APOBEC-3G (Homo sapiens) (UniProt Q9HC16); assay: qHTS for inhibitors of Vif-A3G interactions: Validation (AID 588379); note: 0% is about no effect
Summary of the method: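 Yellow fluorescence (Ex 488, Em 500-530) of Vif-coexpressing HeLa A3G-eYFP cells, scanned by Acumen cytometer, reports blocked A3G degradation. Cells plated at 700/well overnight at 37 deg C before compound addition, then a further overnight compound incubation at 37 deg C.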

[12] = target: Rap guanine nucleotide exchange factor 4 (Homo sapiens) (UniProt Q8WZA2); assay: Confirmatory qHTS for antagonist of cAMP-regulated guanine nucleotide exchange factor 4 (EPAC2) (AID 1645885); note: % is set by controls: 0 for no effect and ±100 for the full control effect; nearly all actives have a fitted effect of over 25% in size
[13] = target: DNA polymerase kappa (Homo sapiens) (UniProt Q9UBT6); assay: qHTS for Inhibitors of Polymerase Kappa: Confirmatory Assay for Cherry-picked Compounds (AID 720501); conditions: purified Pol-kappa, fluorescent strand-displacement substrate; note: potency is the fitted concentration of half-maximal effect
Summary of the method: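 10 nM human Pol-kappa was preincubated with compound 15 min at room temperature, then 50 nM (final) primer/template substrate with TAMRA-labeled reporter strand and BHQ-2-labeled template added. Fluorescence (Ex 525, Em 598 nm) read at 0 and 10 min.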

[14] = target: DNA polymerase eta (Homo sapiens) (UniProt Q9Y253); assay: qHTS for Inhibitors of Polymerase Eta: Confirmatory Assay for Cherry-picked Compounds (AID 720502); conditions: Pol eta primer extension, TAMRA/BHQ fluorescence, 10 min; note: potency is the fitted concentration of half-maximal effect
Summary of the method: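 Compounds are preincubated 15 min at room temperature with 10 nM human Pol eta, with buffer-only wells serving as negative control. Adding 50 nM final substrate starts the reaction, and TAMRA fluorescence is read over 10 min.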

[15] = target: Rap guanine nucleotide exchange factor 3 (Homo sapiens) (UniProt O95398); assay: Counterscreen qHTS for agonist of cAMP-regulated guanine nucleotide exchange factor 3 (EPAC1) (AID 1645889); note: % of control where 0% means no effect; nearly all actives have a fitted effect of over 40% in size
Summary of the method: as §1

[16] = AP1 Signaling Pathway (AID 357; active = well fitted curve in either direction with a large enough effect, not every such curve was filed as active;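 note: ME-180 reporter cells stimulated with EGF at its EC50 level; % is set by controls: 0 for no effect and ±100 for the full control effect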)
Summary of the method: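 First, ME-180 AP-1-bla cells were cultured overnight at 37 °C in low-serum Opti-MEM. Next, titrated compounds with EC50 EGF were incubated 5 hours. Finally, CCF4 was added for 2.5 hours and the 460/530 nm ratio recorded.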

[17] = NFAT Signaling Pathway (AID 444; active = well fitted curve in either direction with a large enough effect, not every such curve was filed as active;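 note: carbachol stimulus at about its EC50 of 1 µM final; % is set by controls: 0 for no effect and ±100 for the full control effect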); conditions: Jurkat NFAT-bla M1, carbachol, beta-lactamase ratio, 5 h; at 17.2 µM (top of the series)
Summary of the method: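 Jurkat cells with NFAT-driven β-lactamase reporter and co-expressed M1 receptor, stimulated with carbachol (final 1 uM, ~EC50), compound titration, 5 h at 37 °C. CCF4 loaded 1 h at RT; 460/530 nm ratio gave %activity and AC50.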

[18] = Stat Signaling Pathway (AID 446; active = well fitted curve in either direction with a large enough effect, not every such curve was filed as active;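 note: ME-180 cervical cancer cells given 40 pM IL-6 alongside compound; SIE-controlled beta-lactamase reporter measured as 460/530 nm FRET emission ratio; % is set by controls: 0 for no effect and ±100 for the full control effect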)
Summary of the method: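 Overnight-plated ME-180 cells bearing a STAT Inducible Element beta-lactamase reporter; 5 h co-exposure to compound and 40 pM IL-6; values normalized to 300 pM IL-6 and 125 nM JAK inhibitor controls.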

Sequence of Rap guanine nucleotide exchange factor 3 (Homo sapiens) (O95398 whole entry, looked up): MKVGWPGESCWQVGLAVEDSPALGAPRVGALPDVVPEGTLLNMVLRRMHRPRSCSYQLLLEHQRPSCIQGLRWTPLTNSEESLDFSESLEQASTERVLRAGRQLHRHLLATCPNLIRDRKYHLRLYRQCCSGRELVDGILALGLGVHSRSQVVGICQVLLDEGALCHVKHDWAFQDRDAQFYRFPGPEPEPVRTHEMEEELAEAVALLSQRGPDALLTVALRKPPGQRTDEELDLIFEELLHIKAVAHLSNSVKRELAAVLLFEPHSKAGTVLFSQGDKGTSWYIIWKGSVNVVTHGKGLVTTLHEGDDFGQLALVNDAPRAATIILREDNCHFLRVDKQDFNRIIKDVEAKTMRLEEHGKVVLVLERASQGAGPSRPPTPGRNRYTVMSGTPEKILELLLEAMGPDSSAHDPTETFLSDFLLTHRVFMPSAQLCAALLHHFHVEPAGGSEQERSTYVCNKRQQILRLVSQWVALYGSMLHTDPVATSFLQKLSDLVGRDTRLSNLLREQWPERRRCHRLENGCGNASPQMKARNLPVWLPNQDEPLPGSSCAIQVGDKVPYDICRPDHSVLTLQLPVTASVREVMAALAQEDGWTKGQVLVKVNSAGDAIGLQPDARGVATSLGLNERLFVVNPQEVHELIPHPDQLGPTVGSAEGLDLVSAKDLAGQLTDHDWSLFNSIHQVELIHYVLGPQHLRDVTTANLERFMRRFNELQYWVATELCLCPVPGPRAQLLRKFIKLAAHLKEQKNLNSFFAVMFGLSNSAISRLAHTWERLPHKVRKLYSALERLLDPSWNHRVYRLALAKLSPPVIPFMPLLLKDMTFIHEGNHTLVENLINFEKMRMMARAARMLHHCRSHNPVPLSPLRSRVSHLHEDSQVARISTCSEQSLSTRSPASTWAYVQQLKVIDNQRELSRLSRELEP
Sequence of Rap guanine nucleotide exchange factor 4 (Homo sapiens) (Q8WZA2 whole entry, looked up): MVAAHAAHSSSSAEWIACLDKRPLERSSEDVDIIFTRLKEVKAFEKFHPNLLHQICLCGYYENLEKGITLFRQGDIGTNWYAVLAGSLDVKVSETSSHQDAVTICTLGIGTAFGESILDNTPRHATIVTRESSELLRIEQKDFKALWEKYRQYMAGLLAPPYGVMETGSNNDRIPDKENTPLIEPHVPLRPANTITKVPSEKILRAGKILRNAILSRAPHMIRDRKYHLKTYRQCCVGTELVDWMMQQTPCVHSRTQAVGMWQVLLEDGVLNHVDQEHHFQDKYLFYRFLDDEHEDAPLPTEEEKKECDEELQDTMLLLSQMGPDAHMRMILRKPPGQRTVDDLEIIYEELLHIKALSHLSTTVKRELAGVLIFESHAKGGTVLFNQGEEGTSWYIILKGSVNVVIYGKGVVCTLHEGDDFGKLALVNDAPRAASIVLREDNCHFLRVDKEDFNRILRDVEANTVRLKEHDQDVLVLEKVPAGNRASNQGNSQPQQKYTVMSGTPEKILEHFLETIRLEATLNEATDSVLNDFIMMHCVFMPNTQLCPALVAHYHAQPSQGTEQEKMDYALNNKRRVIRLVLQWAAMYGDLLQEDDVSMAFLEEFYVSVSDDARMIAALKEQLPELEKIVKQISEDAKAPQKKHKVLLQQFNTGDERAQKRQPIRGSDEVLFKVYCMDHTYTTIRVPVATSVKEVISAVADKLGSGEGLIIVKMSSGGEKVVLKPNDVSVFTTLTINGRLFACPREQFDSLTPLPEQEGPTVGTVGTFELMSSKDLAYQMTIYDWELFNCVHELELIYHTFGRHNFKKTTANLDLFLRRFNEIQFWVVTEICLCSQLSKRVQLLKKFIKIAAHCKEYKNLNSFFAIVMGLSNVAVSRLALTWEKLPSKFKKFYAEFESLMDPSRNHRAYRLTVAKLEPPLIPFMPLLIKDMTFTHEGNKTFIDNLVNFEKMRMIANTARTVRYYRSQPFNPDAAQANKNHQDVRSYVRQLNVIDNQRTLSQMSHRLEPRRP
Sequence of Glucocorticoid receptor (Homo sapiens) (P04150 whole entry, looked up, the tested form may be a part): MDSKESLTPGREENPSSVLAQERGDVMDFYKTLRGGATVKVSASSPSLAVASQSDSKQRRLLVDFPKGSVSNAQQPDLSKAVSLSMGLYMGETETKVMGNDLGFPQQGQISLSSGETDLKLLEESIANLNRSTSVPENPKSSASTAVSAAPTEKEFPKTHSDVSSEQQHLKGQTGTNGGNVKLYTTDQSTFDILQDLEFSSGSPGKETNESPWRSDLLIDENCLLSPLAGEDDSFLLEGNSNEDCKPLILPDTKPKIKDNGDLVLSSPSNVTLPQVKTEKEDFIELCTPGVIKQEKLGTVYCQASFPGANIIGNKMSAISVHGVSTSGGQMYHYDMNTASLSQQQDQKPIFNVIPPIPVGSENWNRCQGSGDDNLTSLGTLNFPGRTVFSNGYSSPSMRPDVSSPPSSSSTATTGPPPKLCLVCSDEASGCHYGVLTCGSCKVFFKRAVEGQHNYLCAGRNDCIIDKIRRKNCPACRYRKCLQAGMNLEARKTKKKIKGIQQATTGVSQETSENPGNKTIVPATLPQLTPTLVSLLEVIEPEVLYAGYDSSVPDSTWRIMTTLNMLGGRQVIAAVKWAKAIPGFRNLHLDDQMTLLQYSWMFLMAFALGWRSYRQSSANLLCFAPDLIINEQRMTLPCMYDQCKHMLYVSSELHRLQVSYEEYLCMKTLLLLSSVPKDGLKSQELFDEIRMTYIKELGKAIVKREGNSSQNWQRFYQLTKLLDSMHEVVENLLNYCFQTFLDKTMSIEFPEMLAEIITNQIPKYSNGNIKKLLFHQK
Sequence of Cytochrome P450 3A4 (Homo sapiens) (P08684 whole entry, looked up): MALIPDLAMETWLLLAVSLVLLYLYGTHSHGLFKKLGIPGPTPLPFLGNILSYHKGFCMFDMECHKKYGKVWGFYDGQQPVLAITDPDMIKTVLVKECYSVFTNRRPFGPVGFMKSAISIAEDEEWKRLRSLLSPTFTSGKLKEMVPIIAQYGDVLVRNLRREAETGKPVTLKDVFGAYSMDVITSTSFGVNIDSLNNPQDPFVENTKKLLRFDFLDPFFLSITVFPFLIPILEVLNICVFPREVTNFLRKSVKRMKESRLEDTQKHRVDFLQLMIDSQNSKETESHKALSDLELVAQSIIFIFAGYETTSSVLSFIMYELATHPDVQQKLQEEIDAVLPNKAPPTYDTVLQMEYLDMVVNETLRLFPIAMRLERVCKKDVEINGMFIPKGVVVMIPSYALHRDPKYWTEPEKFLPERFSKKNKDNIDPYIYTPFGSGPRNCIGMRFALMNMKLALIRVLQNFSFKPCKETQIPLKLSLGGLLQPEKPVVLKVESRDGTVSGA
Sequence of Cytochrome P450 2C9 (Homo sapiens) (P11712 whole entry, looked up): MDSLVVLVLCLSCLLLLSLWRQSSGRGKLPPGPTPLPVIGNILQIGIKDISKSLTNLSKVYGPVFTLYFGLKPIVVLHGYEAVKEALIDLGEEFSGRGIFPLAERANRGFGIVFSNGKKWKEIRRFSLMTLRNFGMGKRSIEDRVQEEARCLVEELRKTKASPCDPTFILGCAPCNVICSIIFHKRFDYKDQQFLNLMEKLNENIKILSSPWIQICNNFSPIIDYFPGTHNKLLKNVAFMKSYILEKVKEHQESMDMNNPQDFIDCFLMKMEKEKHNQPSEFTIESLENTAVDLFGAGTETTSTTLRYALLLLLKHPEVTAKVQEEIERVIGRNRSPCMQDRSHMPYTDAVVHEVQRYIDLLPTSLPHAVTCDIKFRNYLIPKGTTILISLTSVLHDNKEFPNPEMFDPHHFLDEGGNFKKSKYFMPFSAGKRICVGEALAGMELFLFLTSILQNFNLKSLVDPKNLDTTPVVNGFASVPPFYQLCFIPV
Sequence of DNA polymerase kappa (Homo sapiens) (Q9UBT6 whole entry, looked up): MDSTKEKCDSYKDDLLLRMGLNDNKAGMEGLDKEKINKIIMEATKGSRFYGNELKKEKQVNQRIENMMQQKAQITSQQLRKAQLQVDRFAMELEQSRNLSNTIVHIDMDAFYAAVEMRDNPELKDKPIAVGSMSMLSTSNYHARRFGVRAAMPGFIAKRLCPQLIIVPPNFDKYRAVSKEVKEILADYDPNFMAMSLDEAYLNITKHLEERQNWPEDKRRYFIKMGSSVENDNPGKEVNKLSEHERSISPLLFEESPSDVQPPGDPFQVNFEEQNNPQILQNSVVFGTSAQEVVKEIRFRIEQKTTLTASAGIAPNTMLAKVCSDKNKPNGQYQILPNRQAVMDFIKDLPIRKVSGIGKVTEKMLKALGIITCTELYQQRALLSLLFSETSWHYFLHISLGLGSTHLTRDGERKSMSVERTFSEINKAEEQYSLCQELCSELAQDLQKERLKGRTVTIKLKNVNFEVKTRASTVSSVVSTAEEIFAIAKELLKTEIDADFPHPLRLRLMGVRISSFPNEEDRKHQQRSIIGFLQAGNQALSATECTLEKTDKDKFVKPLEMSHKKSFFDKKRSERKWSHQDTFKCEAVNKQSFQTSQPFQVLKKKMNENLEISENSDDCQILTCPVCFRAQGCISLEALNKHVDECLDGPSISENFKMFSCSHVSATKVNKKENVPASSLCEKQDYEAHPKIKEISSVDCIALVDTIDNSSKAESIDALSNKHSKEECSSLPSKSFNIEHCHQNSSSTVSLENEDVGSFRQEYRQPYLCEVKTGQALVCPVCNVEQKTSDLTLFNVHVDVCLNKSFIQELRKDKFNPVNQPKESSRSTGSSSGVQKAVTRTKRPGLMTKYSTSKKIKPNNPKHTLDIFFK
Sequence of DNA dC->dU-editing enzyme APOBEC-3G (Homo sapiens) (Q9HC16 whole entry, looked up): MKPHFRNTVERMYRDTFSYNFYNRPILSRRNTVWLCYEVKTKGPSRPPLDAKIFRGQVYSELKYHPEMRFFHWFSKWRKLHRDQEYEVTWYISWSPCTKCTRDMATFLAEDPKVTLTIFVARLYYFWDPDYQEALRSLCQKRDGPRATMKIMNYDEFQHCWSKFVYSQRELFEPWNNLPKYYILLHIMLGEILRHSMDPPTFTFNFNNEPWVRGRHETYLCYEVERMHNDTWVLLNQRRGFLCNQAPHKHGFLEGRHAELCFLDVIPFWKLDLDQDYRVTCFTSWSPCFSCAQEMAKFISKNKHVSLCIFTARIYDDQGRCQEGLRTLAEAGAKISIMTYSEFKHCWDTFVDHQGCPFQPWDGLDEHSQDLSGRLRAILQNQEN

SMILES: Cc1cc(=O)oc2cc(OCC(=O)N3CCC(C(=O)O)(c4ccccc4)CC3)ccc12
- Potency [1]: 75.7 µM (active)
- Potency [2]: inactive
- Potency [3]: inactive
- outcome [4]: inactive

SMILES: CCCCC/C=C\C/C=C\C/C=C\C/C=C\CCCC(=O)Nc1ccc(O)cc1
- Potency [5]: > 46 µM
- Potency [6]: > 46 µM
- outcome [7]: inactive
- Potency [8]: 5.01 µM (active)
- Potency [9]: 5.01 µM (active)
- Potency [10]: inactive
- outcome [11]: inactive
- Potency [1]: inactive
- Potency [2]: inactive
- Potency [3]: inactive
- Potency [12]: inactive

SMILES: O=C1NC(=O)N(Cc2ccco2)C(=O)/C1=C\c1ccc(-c2ccc(F)cc2)o1
- Potency [13]: 42.3 µM (active)
- Potency [14]: 47.8 µM (active)
- Potency [1]: 22.4 µM (active)
- Potency [2]: inactive
- activation [3]: -0.903% [at 17.1 µM, percent relative to cAMP agonist control]
- activity change, negative = inhibition [12]: -6.14% [at 12.7 µM]
- activation [15]: 11.1% [at 30.8 µM]

SMILES: O=c1nc(/C=C/c2ccc(Cl)cc2Cl)cc(C(F)(F)F)[nH]1
- Potency [1]: 44.7 µM (active)
- Potency [2]: inactive
- activation [3]: -2.31% [at 17.1 µM, percent relative to cAMP agonist control]
- activity change, negative = inhibition [12]: -10% [at 12.7 µM]
- activation [15]: 4.81% [at 30.8 µM]

SMILES: COc1ccc(C(=O)C2CN(C)CC2c2ccc(Cl)cc2)cc1 (configuration not stated)
- Potency [1]: inactive
- Potency [2]: inactive
- activation [3]: 2.15% [at 17.1 µM, percent relative to cAMP agonist control]
- activity change, negative = inhibition [12]: -16.3% [at 12.7 µM]
- activity change, negative = inhibition [4]: 7.3% [at 30.8 µM]
- activation [15]: 27.2% [at 30.8 µM]

SMILES: CN1C(=O)/C(=C/c2cccn2-c2ccc3ccccc3c2)C(=O)NC1=S
- Potency [1]: 33.8 µM (active)
- Potency [2]: inactive
- Potency [3]: inactive
- Potency [12]: inactive
- outcome [4]: inactive
- Potency [15]: inactive

SMILES: CCOC(=O)[C@]12Cc3ccccc3[C@H]1N(Cc1ccccc1)C(=O)c1cc(OC)ccc12
- Potency [1]: inactive
- Potency [2]: inactive
- activation [3]: -5.98% [at 17.1 µM, percent relative to cAMP agonist control]
- activity change, negative = inhibition [4]: 2.15% [at 30.8 µM]
- activation [15]: 20.9% [at 30.8 µM]

SMILES: CCN(CC)c1ccc(N=Cc2c(O)n(-c3cc(OC)ccc3OC)c(=O)[nH]c2=O)cc1
- outcome [16]: inactive
- activity change, negative = inhibition [17]: -6.84%
- outcome [18]: inactive
- Potency [5]: > 20.6 µM
- Potency [1]: inactive
- Potency [2]: 70.8 µM (active)
- activation [3]: 4.47% [at 17.1 µM, percent relative to cAMP agonist control]
- activity change, negative = inhibition [12]: -9.2% [at 12.7 µM]
